Screening data from PubChem.
Many of the other results were omitted from the sample, so hits are more common in it than they were.
JMJD2E inh: JMJD2E (human) inhibition; AID 2147; B2RXH2; 230,000 compounds, 1.6% hits; Potency, µM (titrated, usually from 57.1 µM), for the others: at the highest dose activity change, negative = inhibition, hits mostly inhibitors; JMJD2E catalytic domain, FDH-coupled NADH fluorescence (FDH is formaldehyde dehydrogenase);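 note: 0% = wells with enzyme and -100% = buffer wells without enzyme; nearly all actives have a fitted effect of over 50% in size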
BLM inh-1: Bloom syndrome helicase (human) inhibition; P54132; recombinant BLM DNA unwinding, fluorescence dequenching; Potency, µM (top dose mostly 56.1 µM), for inactives: at the highest dose activity change, negative = inhibition, actives largely listed as inhibitors; 350,000 compounds, 0.2% hits; AID 2528;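 note: plate controls were vehicle for no effect and no enzyme for full effect; nearly all actives have a fitted effect of over 35% in size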
APEX1 inh: inhibitors of human APE1 endonuclease | P27695 | recombinant APE1, TAMRA/BHQ-2 abasic DNA cleavage fluorescence | Potency, µM (series often up to 65.8 µM), without a hit: at the highest dose activity change, negative = inhibition, usual class: inhibitors | 350,000 compounds, 0.35% hits | AID 2517;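 note: plate controls were vehicle for no effect and reference inhibitor for full effect; nearly all actives have a fitted effect of over 55% in size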
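Activity was derived from the fluorescence gain between first and third kinetic reads (60 s intervals, ex 525/em 598 nm) after 50 nM THF-abasic TAMRA/BHQ-2 duplex was added to 0.75 nM APE1 preincubated 15 min with compound.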
PKM2 activator: PKM2 (human) enzyme activation | purified PKM2, Kinase-Glo ATP luminescence, activation; response scale: 0% is enzyme alone, no compound | Potency, µM (titrated, usually from 57.5 µM), without a hit: at the highest dose activation, hits mostly activators | 260,000 compounds, 0.34% hits; note: nearly all actives have a fitted effect of over 55% in size
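ATP formation by purified human PK-M2, quantified via coupled luciferase luminescence after 1 h at room temperature with 0.1 mM ADP and 0.5 mM PEP final.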
RECQ1 helicase: blocks DNA unwinding by human RECQ1 | P46063 | RECQ1 DNA unwinding, red fluorescence kinetic read | Potency, µM (titrated, usually from 57.3 µM), without a hit: top-dose activity, negative = inhibition, most hits filed as inhibitors | 240,000 compounds, 0.54% hits | AID 2549;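 note: plate controls were vehicle for no effect and no enzyme for full effect; nearly all actives have a fitted effect of over 30% in size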
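50 nM RECQ1T1 preincubated 15 min with compound in Tris pH 8.0 buffer with MgCl2, DTT, Tween-20 and 2.5 ug/ml poly(dI-dC); started with 200 nM TAMRA/BHQ-2 forked duplex and 2 mM ATP. Unwinding read as fluorescence (525/598 nm), two reads 2 h apart.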
BLM inh-2: BLM (human) helicase inhibition, confirmation; BLM DNA unwinding, fluorescence quenching, biochemical; Potency, µM, inactives show max response, negative = inhibition, actives largely listed as inhibitors; 220 compounds, 40% hits; shares compounds with BLM inh-1;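 note: strand separation dequenches TAMRA so unwinding raises red fluorescence; series mostly up to about 69 µM; nearly all actives have a fitted effect of over 45% in size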
* = called active by the depositor; i = inactive; u = inconclusive; x = no result given; ! = a repeat was not active; [ ] = another dose, or the depositor's remark. Unless noted, calls come from the whole dose curve; as a rule, active = well fitted curve in the direction sought with a large enough effect; inconclusive = small, poorly fitted or top-dose-only effect, or another doubt; inactive = no such curve, though single readings can be large; an effect the other way counts as inactive or inconclusive. Unless noted, % is set by controls: 0 for no effect and ±100 for the full control effect; potency is the fitted concentration of half-maximal effect.

SMILES | JMJD2E inh | BLM inh-1 | APEX1 inh | PKM2 activator | RECQ1 helicase | BLM inh-2
Cc1cc(-c2ccco2)c(C#N)c2nc3ccccc3n12 | u | 2.5µM* | -2% | u | i | u
COc1ccc2nc3cccc(OC)c3nc2c1 | -24% | 3.5µM* | u | 11% | 1% | 10%
COc1cccc([C@@H]2Oc3ccc(OC)cc3/C(=N/O[C@@H](C)c3cn([C@H]4COC[C@H]4O)nn3)[C@@H]2O)c1 | x | 1%[12.4 µM] | 24%[12.4 µM] | x | -4%[11.5 µM] | x
CCn1c(SCC(N)=O)nc2sc3c(c2c1=O)CCN(C)C3 | u | 0.71µM* | 5% | 22% | 7% | 10%
O=C1Nc2ccc(I)cc2/C1=C/c1cc(Br)c(O)c(Br)c1 | 2% | u | 0% | x | 25µM*! | 96µM*
CCCc1nc2ccccc2c(=O)n1-c1ccc(C(=O)OCC)cc1 | 0% | 7.9µM* | -3% | 2% | 8% | -6%
C=C1CC[C@@H]2[C@](C)(CC[C@@H](O)[C@]2(C)CO)[C@@H]1C/C=C1/C(=O)OC[C@H]1O | x | x | x | x | x | 5%
Cc1cc(OCC(=O)Nc2cc(-c3nc4ncccc4o3)ccc2C)ccc1Cl | x | 28µM* | x | x | x | u
Nc1c(C(=O)NCC2CCCO2)sc2nc3c(c(-c4ccco4)c12)CC/C3=C\c1ccco1 (stereo not drawn) | 7.1µM* | 5µM* | 2µM* | 22% | 2.5µM* | u
COCCNC(=O)C1CC2Cn3c(nc4cc5ccccc5cc43)C2N1C (stereo not drawn) | u | 2% | 1% | -15% | -12% | x
COc1ccc(NC(=S)NC(=O)/C=C/c2ccc(F)cc2)cc1 | x | -3% | 40% | x | x | x
Cc1nc2cc(-c3cccc(F)c3)nn2c(C)c1CCC(=O)Nc1ccccc1C(N)=O | x | -6% | x | x | x | x
O=C(OCC(=O)N1CCN(C(=O)c2ccco2)CC1)c1cc(-c2ccco2)nc2ccccc12 | u | 8.9µM* | 16µM* | 16µM* | 13µM* | u
O=C(NCc1ccccc1)C(c1ccco1)N(C(=O)c1cnccn1)c1ccc(F)cc1 (stereo not drawn) | 19% | -7% | -9% | 1% | -2% | x
CC(C)Cc1nc2ccccc2[nH]1 | -1% | 3% | 1% | 3% | -8% | x
CN(C)c1cc(Cl)c2nonc2c1N | -28% | 35µM* | u | -6% | 28µM* | u
CC(C)(C)n1ncc2c(=O)n(Cc3ccc(C#N)cc3F)cnc21 | x | x | -2% | x | x | x
CC(C)(C)c1ccc(S(=O)(=O)Nc2ccc3c(c2)COC3=O)cc1 | 9% | -3% | 1% | -3% | i | x
CCOc1ccc(CC(=O)Nc2c(C(=O)c3ccc(F)cc3)oc3ccc(Cl)cc23)cc1OCC | x | -2% | x | x | x | x
Cc1ccccc1NC1=C/C(=N\S(=O)(=O)c2ccc(C(=O)O)cc2)c2ccccc2C1=O | x | 7.1µM* | -8% | x | x | 11µM*
CCOC(=O)CN1C(=O)N[C@@H](c2cccc(C(F)(F)F)c2)[C@H](C(=O)OC)[C@H]1C | 4%[11.4 µM] | 1%[12.4 µM] | -2%[12.4 µM] | -8%[11.5 µM] | i[11.5 µM] | x
CCOc1cc(C(N)=O)cc(Cl)c1OCc1ccccc1 | u | -11% | u | -4% | i | x
O=c1[nH][nH]c2c(N=Cc3ccccc3O)ccc(F)c12 | -11% | 28µM* | 8.9µM* | 23% | u | u
COc1cccc(CNC(=O)c2ccc(-n3c(C)cc4c3CCCC4)cc2)c1 | x | -5% | x | x | x | x
S=C(Nc1cccc(Cl)c1)Nc1cccc2cnccc12 | -1% | 4µM* | 0% | u | 0% | u
CCC(C)n1c(NC(=O)c2ccccc2)c(C#N)c2nc3ccccc3nc21 (stereo not drawn) | u | 10µM* | -4% | 19% | -13% | u
